Bioassay records (PubChem BioAssay)
The list is not random: actives were taken first. Their share in the collection is about 0.52%.
PINK1 expr mod: modulators of PINK1 expression; PINK1 immunofluorescence, high-content cytometry, 24 h; Potency, µM (titrated, usually from 76.6 µM), hits mostly activators; hit rate 0.2% among 410,000; AID 624263; active = well fitted activation curve with a large enough effect; inconclusive = small, poorly fitted or top-dose-only effect; cell line not stated here; note: nearly all actives have a fitted effect of over 65% in size
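PINK1 protein, normally rapidly degraded, was detected by immunofluorescence after 24 hour compound treatment of a stable cell line. Titration data (5 concentrations) came from laser-scanning cytometry, with CCCP-treated wells as controls.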
Epigenetic reg: epigenetic control regulation, reporter derepression; murine LDR cells, GFP reporter derepression, 30 h; Potency, µM (highest dose often 53.9 µM), most hits filed as activators; hit rate 0.2% among 280,000; AID 1865; note: nearly all actives have a fitted effect of over 60% in size
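Reporter derepression read as number of fluorescent GFP-positive objects, 20-120 um in size, counted by laser-scanning cytometer. Mouse LDR line with an epigenetically silenced CMV-GFP locus; compound incubation 30 h, 37 C.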
Vif-APOBEC3F blk: Vif-A3F binding inhibition | HeLa A3F-eYFP + Vif (tagged APOBEC3F with the HIV-1 protein that degrades it), YFP fluorescence increase | Potency, µM (series often up to 46.1 µM) | hit rate 0.2% among 390,000; note: nearly all actives have a fitted effect of over 65% in size
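HeLa cells stably expressing A3F-eYFP plus Vif, plated and incubated overnight at 37 deg C, then exposed to compounds overnight at 37 deg C. Blocked degradation read as raised yellow fluorescence (Ex 488/Em 500-530).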
Vif-A3G inh: Vif-A3G binding inhibition | AID 602310 | Potency, µM (titrated, usually from 46.1 µM), hits mostly inhibitors | HeLa A3G-eYFP + Vif (tagged APOBEC3G with the HIV-1 protein that degrades it), YFP fluorescence, overnight | hit rate 0.076% among 410,000 | Q9HC16; note: nearly all actives have a fitted effect of over 60% in size
Target sequence (Q9HC16 whole entry, looked up): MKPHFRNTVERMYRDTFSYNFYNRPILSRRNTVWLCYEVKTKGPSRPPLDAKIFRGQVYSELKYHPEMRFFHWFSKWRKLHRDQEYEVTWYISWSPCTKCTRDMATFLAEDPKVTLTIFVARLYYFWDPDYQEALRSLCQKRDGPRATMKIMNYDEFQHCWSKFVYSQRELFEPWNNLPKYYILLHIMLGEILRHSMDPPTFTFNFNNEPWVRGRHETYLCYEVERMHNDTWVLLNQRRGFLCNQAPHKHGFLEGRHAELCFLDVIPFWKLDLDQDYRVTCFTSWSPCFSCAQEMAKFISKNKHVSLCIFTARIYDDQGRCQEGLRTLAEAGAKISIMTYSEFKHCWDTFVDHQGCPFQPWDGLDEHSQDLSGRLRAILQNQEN
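HeLa cells stably expressing Vif and C-terminally eYFP-tagged A3G, seeded overnight at 37 deg C, then exposed to compound by pintool overnight at 37 deg C. Rise in yellow fluorescence (Ex 488/Em 500-530, Acumen) marks blocked Vif-driven A3G degradation.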
Hits are given with their value; i = inactive; ? = inconclusive; nt = not tested or not shown; ! = not active in a repeat. Unless noted, calls come from the whole dose curve; as a rule, active = well fitted curve in the direction sought with a large enough effect; inconclusive = small, poorly fitted or top-dose-only effect, or another doubt; inactive = no such curve, though single readings can be large; an effect the other way counts as inactive or inconclusive.

SMILES	PINK1 expr mod	Epigenetic reg	Vif-APOBEC3F blk	Vif-A3G inh
CCN1C(=O)/C(=C2/Sc3ccc(OC)cc3N2C)SC1=Nc1cccc(O)c1	i	?	?	10µM
O=C1c2cccc3c([N+](=O)[O-])ccc(c23)C(=O)N1c1ccccn1	i	i	13µM	i
CC1(C)CC(=O)C(C2C3=C(CC(C)(C)CC3=O)Oc3c(Br)cc(Br)cc32)=C(O)C1 (stereo unspecified)	22µM	nt	i	i
CCn1c(-c2cccnc2)nc2cc(NC(=O)COC)cc(C(=O)N3CC[C@@H]4CCCC[C@H]4C3)c21	i	nt	nt	nt
Cc1cc(Nc2cc(Cl)ccc2C)n2nc(-c3ccccc3)nc2n1	i	25µM	i	i
CC(C)(C)c1nc2cc(Cl)c([N+](=O)[O-])cc2o1	14.1µM	i	i	i
COc1cccc(CN2C(=O)NC(C)(C3CCN(Cc4ccc(C)o4)CC3)C2=O)c1OC (stereo unspecified)	i	nt	nt	nt
O=C(NC(NC(=S)Nc1c(Cl)cccc1Cl)C(Cl)(Cl)Cl)c1cccc([N+](=O)[O-])c1 (stereo unspecified)	28.2µM	i	?	?
Oc1cc(-c2nc3ccccc3s2)cc2c1OCCN(Cc1cccn1-c1ncccn1)C2	i	nt	nt	nt
COc1ccc(-c2c[n+]3c4n2CCCCC4=C(c2ccc(Br)cc2)C3)cc1	?	i	i	i
Cc1cccc(NC(=O)Cn2cc(C(=O)C3CC3)c3ccccc32)c1	i	nt	i	i
c1ccc(CCNc2ncnc3c2nnn3Cc2ccccc2)cc1	11.2µM	i	i	i
Cc1cnc(SCc2ccccn2)nc1C1CCCN(C(=O)c2ccc3c(c2)OCCO3)C1 (stereo unspecified)	i	nt	nt	nt
CN1C(=O)/C(=C\c2ccccc2OCc2ccccc2)SC1=S	?	nt	?	i
CN(C)c1cccc(C(=O)NCC2Cc3cccc(-c4cncnc4)c3O2)c1 (stereo unspecified)	i	nt	nt	nt
CCN1CCN(Cc2ccc(NC(=O)c3ccc(C)c(/C=C/c4cnc(Nc5cc(N6CCNCC6)nc(C)n5)cn4)c3)cc2C(F)(F)F)CC1	i	nt	32µM	?
Cc1cc(N2CCC(C)CC2)nc(NCc2ccccc2)n1	35µM	i	i	i
CCN1/C(=C\c2ccc3cc(C)ccc3[n+]2CC)Sc2cc(C)c(C)cc21	?	3.16µM	?	i
COc1cc(=O)n2c(c1C(=O)N(C)Cc1cscn1)CCN(C(=O)c1ccc(C)c(C)c1)CC2	i	nt	nt	nt
Cc1ncc2c(c1CNC(=O)/C=C/c1cccs1)CCN(C(=O)C1CC(=O)OC13CCCCC3)C2 (stereo unspecified)	i	nt	nt	nt
COc1ccc(/C=C2\OC(=S)N(C)C2=O)cc1	i	i	i	i
COc1ccc(C(=O)NCCN2Cc3ccccc3OC(c3ccsc3)C2)c(OC)n1 (stereo unspecified)	i	nt	nt	nt
Oc1[nH]c2ccccc2c1N=Nc1ccccc1Cl	32µM	nt	22µM	i
CCN1CCN(c2nc3ccccn3c(=O)c2C=O)CC1	i	nt	i	i
Cc1ccc(C)c(NC(=O)N2CC=C(c3c[nH]c4ccccc34)CC2)c1	i	?	25µM	?
SMILES	PINK1 expr mod	Epigenetic reg	Vif-APOBEC3F blk	Vif-A3G inh
CC(C)c1cccc(-c2ccc3c(c2)S(=O)(=O)c2cccc(C(=O)NCc4ccccc4Cl)c2C3=O)c1	i	nt	11.2µM	i
O=C1Nc2ccccc2/C1=C/c1cnc(-c2ccccc2)[nH]1	44.7µM	22.4µM	i	i
Oc1[nH]c2ccccc2c1N=Nc1nncc2ccccc12	i	i	i	i
CC1(C)Cc2nc3oc4c(=O)n(CC(=O)Nc5ccccc5)cnc4c3cc2CO1	i	i	i	i
CCOC(=O)C1CCN(Cc2ccccc2C(F)(F)F)CC1	i	i	i	i
O=C(NCCN1CCOCC1)c1cnn(-c2nccc(-c3ccccc3C(F)(F)F)n2)c1C1CC1	i	nt	nt	nt
O=C(Nc1cccc(-c2nc3ncccc3o2)c1)c1sc2ccccc2c1Cl	?	i	i	i
Cc1c(C(=O)NCC2(N3CCOCC3)CCCC2)cnn1-c1nccc(-c2ccccc2F)n1	i	nt	nt	nt
CCS(=O)(=O)N1N=C(c2cccc(NS(C)(=O)=O)c2)CC1c1ccc(C)cc1 (stereo unspecified)	?	22µM	11µM	?
CCN1CCc2c(sc(N)c2C#N)C1	i	i	i	i
COC(=O)NC(NC(=S)Nc1ccc([N+](=O)[O-])cc1)C(Cl)(Cl)Cl (stereo unspecified)	20µM	i	i	i
COc1cc(-c2noc(C)c2-c2ccc3[nH]ccc3c2)cc(OC)c1OC	i	nt	i	14µM!
COC(=O)c1cccc(C(=O)N2CCc3c(cnc(C)c3CNC(=O)/C=C/c3cccs3)C2)c1	i	nt	nt	nt
CC1=C/C(=N\NC(=S)NCc2ccccc2)CC1	i	13µM	?	i
COCC(=O)Nc1cc(C(=O)N2CCN(C)C(c3ccccc3)C2)c2c(c1)nc(-c1ccncc1)n2C (stereo unspecified)	i	nt	nt	nt
CCN1/C(=C/c2ccc3cc(C)ccc3[n+]2CC)Sc2ccc3sccc3c21	?	nt	?	i
COc1ccc2nc(SCC(=O)Nc3ccc4sc(C)nc4c3)c(C#N)cc2c1	i	3.5µM	22µM	i
COc1ccccc1C(=O)Nc1nc(-c2ccc(Br)cc2)ns1	i	i	i	i
Cc1ccc2nc(CNC(=O)c3cc(NC(=O)c4ccccc4)cc4ncn(C5CCCC5)c34)cn2c1	i	nt	nt	nt
CN1C(=O)/C(=C\c2cc(N=Nc3ccccc3)ccc2O)SC1=S	40µM	i	i	i
N#CCC(=O)N/N=C/c1ccc(N2N=C(c3ccccc3)CC2c2ccccc2)cc1 (stereo unspecified)	i	nt	6.3µM	?
CN(C)CCOc1ccc2c(c1)C(=O)C(=Cc1ncc([N+](=O)[O-])n1C)C2	i	nt	?	11µM
Cc1ccccc1C1(CC(=O)N2CC3(C)CC2CC(C)(C)C3)CC(=O)N(Cc2cccnc2)C1=O (stereo unspecified)	i	nt	nt	nt
O=[N+]([O-])c1ccc(S(=O)(=O)Nc2nc3ccccc3nc2Nc2ccccc2)cc1	35µM	i	i	i
Cc1cc(=O)[nH]c(SCC(=O)Nc2ccc(Br)cc2)c1C#N	16µM	i	i	i
SMILES	PINK1 expr mod	Epigenetic reg	Vif-APOBEC3F blk	Vif-A3G inh
O=C/C(=C\Nc1ccccn1)c1nc2cc(Cl)ccc2o1	i	i	i	i
Cc1cc(C)n(-c2cccc(C(=O)NCC3Cc4cc(Cl)cc(-c5cnccn5)c4O3)c2)n1 (stereo unspecified)	i	nt	nt	nt
Cc1ccc(-c2nc3sc(C#N)c(N)n3c(=O)c2C#N)cc1	?	?	6.3µM	i
Cc1cc(C(=O)CSc2nncs2)c(C)n1Cc1ccco1	i	i	i	i
CN1CC=C2C(C#N)=C(N)C(C#N)(C#N)C(Cc3ccccc3)C2C1 (stereo unspecified)	18µM	i	i	i
Cc1nn(-c2ccccc2)c2c1C(c1ccncc1)C(C#N)=C(N)O2 (stereo unspecified)	i	i	i	i
